VACV mCherry inh = vaccinia inhibition (mCherry reporter); Vaccinia virus mCherry reporter infection, fluorescence; Potency, µM (top dose mostly 36.5 µM), for inactives: at the highest dose activity change, negative = inhibition, usual class: inhibitors; hit rate 0.63% among 310,000; AID 720579; calls by dose curve; tested in A549 cells; also: nearly all actives have a fitted effect of over 35% in size
Lassa entry inh = blocks Lassa virus binding to or entry into cells; hit rate 1.2% among 300,000; Lassa virus pseudotype entry inhibition, cell reporter; Potency, µM (doses to about 37.9 µM), without a hit: at the top dose activity change, negative = inhibition, most hits filed as inhibitors; AID 540256; calls by dose curve; tested in HEK293 cells; also: nearly all actives have a fitted effect of over 50% in size
Vaccinia Venus = vaccinia inhibition (Venus reporter); hit rate 0.46% among 330,000; Potency, µM (doses to about 36.5 µM), for the others: at the top dose activity change, negative = inhibition, most hits filed as inhibitors; AID 720580; Vaccinia virus Venus reporter expression, fluorescence; calls by dose curve; tested in A549 cells; also: nearly all actives have a fitted effect of over 30% in size
MARV entry inh = Marburg virus entry inhibition. Potency, µM (series often up to 37.8 µM), for the others: at the top dose activity change, negative = inhibition, hits mostly inhibitors. hit rate 1.8% among 300,000. AID 540276. Marburg virus pseudotyped entry inhibition, cell reporter; calls by dose curve; tested in HEK293 cells
FMDV antiviral = blocks foot and mouth disease virus; FMDV antiviral cell-based qHTS; hit rate 1.2% among 410,000; Potency, µM (top dose mostly 57.9 µM), inactives show top-dose activity change, negative = inhibition, most hits filed as inhibitors; calls by dose curve; tested in HEK293T cells; also: read-out not given here; nearly all actives have a fitted effect of over 45% in size
* hit, by the source's call; i = inactive; ? = inconclusive; . = no result given; ! = not confirmed by another sample; [ ] = dose if it differs, or a comment. Rows were chosen to be rich in hits. Some 3.2% of all compounds tested hit in one or more screens of this group. % is scaled to controls: 0 for no effect and ±100 for the full control effect; potency is read from the fitted curve at half-maximal effect.

SMILES | VACV mCherry inh | Lassa entry inh | Vaccinia Venus | MARV entry inh | FMDV antiviral
CC1N=C2C(=O)OC3C=CC=CC3=C2N1c1ccccc1 (stereo not given) | . | . | . | 4% | .
CCN(CC)CCNC(=O)c1ccc2c(=O)n(C3CCCC3)c(=S)[nH]c2c1 | . | ? | . | 8.2µM* | -10%
Cc1cc(C)cc(Nc2ccc3nonc3c2[N+](=O)[O-])c1 | -15% | 3% | -11% | -20% | ?
Cc1ccsc1-c1nc(CN2CCCC2c2ccc(F)cc2)c(C)o1 (stereo not given) | 0% | 3%[46.1 µM] | -7% | ? | 8%
O=C(c1cnn(-c2nccc(-c3ccccc3F)n2)c1C1CC1)N1CCN(CCO)CC1 | -9% | . | -11% | . | -2%
Cc1ccc(NC(=O)c2cc(S(=O)(=O)N3CCOCC3)cs2)cc1 | -24% | -29%[46.1 µM] | -17% | -2%[46.1 µM] | ?
CC(C)N(C(=O)[C@H]1CC(CC(=O)NCC23CC4CC(CC(C4)C2)C3)C(=O)N2CCc3c([nH]c4ccccc34)[C@]12C)C(C)C (stereo not given in full) | ? | . | ? | . | 0%
CCC(=O)N/C(N)=N/c1nc(C)c2cc(C)c(C)cc2n1 | ? | -8% | ? | 0%[46.1 µM] | -15%
C[C@@H](ON=C1[C@H]2CCn3c(=O)n(-c4ccccc4)c(=O)n3[C@@H]2[C@H](O)[C@@H]2O[C@H]12)c1cn([C@H](CO)Cc2ccccc2)nn1 | . | ? | . | -23%[14.2 µM] | .
COc1ccc(-c2csc(NC(=O)C3CC(=O)N(Cc4ccco4)C3)n2)cc1 (stereo not given) | -23% | ? | -12% | ? | ?
Cc1ccc(S(=O)(=O)n2nc(OC(=O)c3c(-c4ccccc4Cl)noc3C)cc2N)cc1 | i | -8% | -19% | 0% | ?
COc1cc(NS(=O)(=O)c2ccc(NC(=S)NC(=O)CC(C)C)cc2)nc(OC)n1 | 11µM* | 8% | ? | -16%[46.1 µM] | 94%
CCN(CC)S(=O)(=O)c1cccc(C(=O)N/N=C/c2cccc(O)c2O)c1 | 10µM* | 13µM* | ? | ? | -5%
O=C(Nc1ccccn1)c1ccc(Cl)c(S(=O)(=O)N2CCc3ccccc32)c1 | . | . | . | . | 25µM*
CC(=O)N1CCc2cc(Br)cc(S(=O)(=O)NCCCN(C)Cc3ccccc3)c21 | -6% | 4% | -2% | -24%[46.1 µM] | 27%
Cc1cccc(C)c1OCc1nc2ccccc2c(=O)n1/N=C/c1c[nH]c2ccccc12 | ? | 2.5µM* | ? | ? | ?
Cc1cnc2ccccc2c1/C=C/c1ccc(N(C)C)cc1 | -26% | . | -19% | . | .
COCCN1C[C@@H](CO)O[C@@H](n2cnc3c(NCCO)ncnc32)C1 | -1% | . | -3% | . | -22%
Cc1ccccc1NC(=O)CN1CCN(C(=O)c2ccco2)CC1 | . | . | . | . | -9%
CCN(CC)c1ccc(/C=N/NC(=O)CNC(=O)C2COc3ccccc3O2)c(O)c1 (stereo not given) | 2.8µM* | 11µM* | ? | 4.5µM* | -7%
Cc1ccc(/C=C2\C(=O)NC(=O)N(CCc3ccc(F)cc3)C2=O)o1 | . | . | . | 1% | 22µM*
CCn1cc([N+](=O)[O-])c(C(=O)N2CCCCCC2)n1 | . | . | . | . | 4%
Cc1cccc(N2CCN(C(=O)C(NS(=O)(=O)c3cccs3)c3ccccc3)CC2)c1C (stereo not given) | ? | 2.6µM* | -26% | -29% | -11%
COc1ccc2cc(CNCc3nonc3C)c(N3CCCC(CO)C3)nc2c1 (stereo not given) | -12% | . | -4% | . | 13%
CCC(=O)NC(c1ccc(OC)c(OC)c1)c1cc(Cl)c2cccnc2c1O (stereo not given) | 11µM* | ? | ? | ? | -16%
SMILES | VACV mCherry inh | Lassa entry inh | Vaccinia Venus | MARV entry inh | FMDV antiviral
C=CCN1C[C@@H](C)N([C@H](c2ccc(C(=O)N(CC)CC)cc2)c2cccc(OC)c2)C[C@@H]1C | . | ? | . | 16µM* | .
CC1=NOC(=O)/C1=C\c1ccc(-c2cccc(Cl)c2)o1 | ? | ? | -40% | ? | 40µM*
Cc1cc(NCCCn2ccnc2)n2ncc(-c3ccc(Cl)cc3)c2n1 | 13µM* | ? | ? | ? | 3%
Cc1cc(N/N=C/c2cccc(Cl)c2)nc(NCc2ccccc2)n1 | ? | ? | ? | 18µM* | -21%
COc1ccccc1/C=C/CN1CCCC(CO)(Cc2cccc(Cl)c2)C1 (stereo not given) | -8% | 14µM* | 4% | 13µM* | ?
CCOC(=O)/C=C/c1ccc2c(c1)S(=O)(=O)N(C1CCCC1)[C@H]2CC(=O)OCC | -6% | . | -25% | . | .
CCCCN(CCCC)S(=O)(=O)c1ccc(NC(=O)Cc2cccs2)cc1 | . | 9.2µM* | . | ? | -22%
COCCOC(=O)C1=C(C)NC(C)=C(C(=O)OC(C)C)[C@@H]1c1cccc([N+](=O)[O-])c1 | . | . | . | ? | -13%
